# Laboratory results: PubChem BioAssay (EPA / NIEHS)
# The source made the active and inactive calls. How the source made its calls: active means hit-call score of the fitted dose curve at least 0.9, where 1 is the maximum; inactive means score below 0.9.
# Tests used:
# [1] = ATG_CRE_CIS: Attagene CIS-FACTORIAL HepG2 Assay for human cAMP Responsive Element (CRE) binding protein 3 (AID 2282926); settings: HepG2 CRE cis-reporter, Attagene multiplexed mRNA; actives raise or lower the signal
# Procedure, shortened: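 Readout: fluorescently labelled reporter transcripts resolved by capillary electrophoresis after RT-PCR, taken 24 h post-dosing in transfected HepG2. Endogenous transcription factor activity drives each cis-element reporter; gain or loss of signal fitted relative to DMSO control.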
# [2] = target: CCAAT/enhancer-binding protein beta (Homo sapiens) (UniProt P17676); test: ATG_C_EBP_CIS: Attagene CIS-FACTORIAL HepG2 Assay for human CCAAT/Enhancer Binding Protein (C/EBP) beta (AID 2282927); settings: HepG2 Attagene cis-factorial transcription factor reporter; actives raise or lower the signal
# Procedure, shortened: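 Endogenous transcription factor activity in human liver HepG2 cells is inferred from induction of a CEBPB-linked reporter mRNA. Exposure lasts 24 h; activity is fitted in both directions relative to DMSO.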
# [3] = ATG_CMV_CIS: Attagene CIS-FACTORIAL HepG2 Assay for human CMV (Internal Marker) (AID 2282928); settings: HepG2 CMV promoter reporter, transcription factor profiling; actives raise or lower the signal;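 further: endpoint acts as a background internal control marker rather than a target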
# Procedure, shortened: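 Bidirectional fits against DMSO are applied to reporter mRNA, read by RT-PCR with capillary electrophoresis, from HepG2 cells exposed 24 h. The endpoint serves as an internal CMV background marker within the cis-factorial reporter panel.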
# [4] = ATG_DR4_LXR_CIS: Attagene CIS-FACTORIAL HepG2 Assay for human Liver X Receptor (LXR), DR4 submotif (AID 2282929); settings: HepG2 Attagene DR4 cis-reporter, mRNA transcription; actives raise or lower the signal
# Procedure, shortened: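 Readout: reporter transcript fluorescence after RT-PCR and capillary electrophoresis, fitted bidirectionally against DMSO controls. Human HepG2 liver cells carried transiently transfected multiplexed reporter constructs; endogenous transcription factor activity measured 24 h post-dosing.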
# [5] = target: Aryl hydrocarbon receptor (Homo sapiens) (UniProt P35869); test: ATG_Ahr_CIS: Attagene CIS-FACTORIAL HepG2 Assay for human Aryl Hydrocarbon Receptor (Ahr) (AID 2282930); settings: HepG2 AhR cis-factorial reporter transcription; actives raise or lower the signal
# Procedure, shortened: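 Transient MRTU transfection of HepG2 → 24 h compound exposure → total RNA, oligo(dT) RT → PCR, 6-FAM extension, HpaI cut → CE fluorescence. DMSO = baseline; bidirectional curve fit.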
# [6] = ATG_AP_1_CIS: Attagene CIS-FACTORIAL HepG2 Assay for human Activator Protein 1 (AP-1) (AID 2282931); settings: HepG2 Attagene cis-factorial AP-1 reporter mRNA; actives raise or lower the signal
# Procedure, shortened: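 Reporter transcripts were measured 24 h after dosing by RT-PCR and capillary electrophoresis of fluorescent fragments. Cells: HepG2 carrying transfected cis-regulated reporter constructs reading endogenous factor activity. Gain or loss fitted against DMSO.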
# [7] = ATG_AP_2_CIS: Attagene CIS-FACTORIAL HepG2 Assay for human Activator Protein 2 (AP-2) (AID 2282932); settings: HepG2 AP-2 cis-reporter, Attagene transcription factor profiling; actives raise or lower the signal
# Procedure, shortened: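 Endogenous transcription factor activity is reported through transfected multiplex reporter constructs in HepG2, after 24 h of compound exposure. Transcripts were quantified by RT-PCR and capillary electrophoresis of fluorescent fragments. Bidirectional fit against DMSO.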
# [8] = ATG_BRE_CIS: Attagene CIS-FACTORIAL HepG2 Assay for human Bone Morphogenetic Protein (BMP) Response Element (BRE) (AID 2282933); settings: HepG2 BMP response element reporter, Attagene transcription factor profiling; actives raise or lower the signal
# Procedure, shortened: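 Fluorescence-labelled reporter cDNA fragments, separated by capillary electrophoresis, gave the signal for this component of a 52-readout multiplex. HepG2 cells were transfected, exposed to chemicals for 24 h, and compared with DMSO using bidirectional fitting.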
# [9] = target: Transcription factor E2F1 (Homo sapiens) (UniProt Q01094); test: ATG_E2F_CIS: Attagene CIS-FACTORIAL HepG2 Assay for human E2F Transcription Factor 1 (AID 2282935); settings: HepG2 Attagene cis-reporter, E2F reporter RNA transcripts; actives raise or lower the signal
# Procedure, shortened: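 Gain or loss of reporter transcript, fitted against DMSO, reflects E2F1-driven transcription. Transiently transfected HepG2 dosed 24 h before RNA isolation. Quantified by fluorescent RT-PCR products separated by capillary electrophoresis.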
# [10] = target: Retinoic acid receptor alpha (Homo sapiens) (UniProt P10276); test: ATG_DR5_RAR_CIS: Attagene CIS-FACTORIAL HepG2 Assay for human Retinoic Acid Receptor Alpha (RARE), DR5 submotif (AID 2282934); settings: HepG2 Attagene cis-factorial RARE DR5 reporter, mRNA; actives raise or lower the signal;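 on AC50: reporter responds to endogenous RAR alpha beta and gamma in HepG2 not RARA alone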
# Procedure, shortened: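 Transient MRTU transfection of HepG2; 24 h compound treatment; TriZol RNA, oligo(dT) RT, PCR, FAM labelling, capillary electrophoresis. Bidirectional fit vs DMSO. Endogenous TF activity at DR5 RARE.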
# Chain of Retinoic acid receptor alpha (Homo sapiens) (P10276 whole entry, looked up): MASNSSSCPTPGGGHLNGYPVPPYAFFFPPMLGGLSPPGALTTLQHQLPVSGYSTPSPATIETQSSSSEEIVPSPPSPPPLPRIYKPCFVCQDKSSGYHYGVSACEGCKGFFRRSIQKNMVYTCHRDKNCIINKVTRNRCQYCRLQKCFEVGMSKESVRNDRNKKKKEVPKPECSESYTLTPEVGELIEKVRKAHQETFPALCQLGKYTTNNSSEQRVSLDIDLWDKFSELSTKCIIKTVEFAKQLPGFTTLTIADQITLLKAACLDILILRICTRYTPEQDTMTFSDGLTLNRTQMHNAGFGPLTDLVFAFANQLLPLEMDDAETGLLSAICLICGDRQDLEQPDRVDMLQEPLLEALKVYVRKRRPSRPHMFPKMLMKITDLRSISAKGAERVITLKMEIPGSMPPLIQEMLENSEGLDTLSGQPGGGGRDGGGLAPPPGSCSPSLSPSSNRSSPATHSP
# Chain of Transcription factor E2F1 (Homo sapiens) (Q01094 whole entry, looked up): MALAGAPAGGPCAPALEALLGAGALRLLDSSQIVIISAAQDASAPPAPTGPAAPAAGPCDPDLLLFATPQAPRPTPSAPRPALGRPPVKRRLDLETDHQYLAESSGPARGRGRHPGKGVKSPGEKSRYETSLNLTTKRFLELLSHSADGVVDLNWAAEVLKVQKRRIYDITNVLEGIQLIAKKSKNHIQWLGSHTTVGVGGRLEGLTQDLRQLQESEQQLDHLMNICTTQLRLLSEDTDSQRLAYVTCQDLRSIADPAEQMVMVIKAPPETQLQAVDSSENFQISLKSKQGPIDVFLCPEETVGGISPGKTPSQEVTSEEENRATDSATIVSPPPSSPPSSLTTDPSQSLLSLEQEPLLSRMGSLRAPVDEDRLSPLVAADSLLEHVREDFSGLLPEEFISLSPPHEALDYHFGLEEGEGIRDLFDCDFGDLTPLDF
# Chain of CCAAT/enhancer-binding protein beta (Homo sapiens) (P17676 whole entry, looked up): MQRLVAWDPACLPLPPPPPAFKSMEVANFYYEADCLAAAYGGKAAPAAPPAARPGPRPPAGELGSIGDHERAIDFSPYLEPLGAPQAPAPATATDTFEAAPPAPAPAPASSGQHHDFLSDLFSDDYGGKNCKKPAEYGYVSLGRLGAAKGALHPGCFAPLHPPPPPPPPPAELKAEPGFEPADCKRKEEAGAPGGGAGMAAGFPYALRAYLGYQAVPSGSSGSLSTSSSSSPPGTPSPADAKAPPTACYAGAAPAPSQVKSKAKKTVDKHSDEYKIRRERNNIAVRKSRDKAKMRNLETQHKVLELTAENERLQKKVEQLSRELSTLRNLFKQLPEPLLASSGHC
# Chain of Aryl hydrocarbon receptor (Homo sapiens) (P35869 whole entry, looked up): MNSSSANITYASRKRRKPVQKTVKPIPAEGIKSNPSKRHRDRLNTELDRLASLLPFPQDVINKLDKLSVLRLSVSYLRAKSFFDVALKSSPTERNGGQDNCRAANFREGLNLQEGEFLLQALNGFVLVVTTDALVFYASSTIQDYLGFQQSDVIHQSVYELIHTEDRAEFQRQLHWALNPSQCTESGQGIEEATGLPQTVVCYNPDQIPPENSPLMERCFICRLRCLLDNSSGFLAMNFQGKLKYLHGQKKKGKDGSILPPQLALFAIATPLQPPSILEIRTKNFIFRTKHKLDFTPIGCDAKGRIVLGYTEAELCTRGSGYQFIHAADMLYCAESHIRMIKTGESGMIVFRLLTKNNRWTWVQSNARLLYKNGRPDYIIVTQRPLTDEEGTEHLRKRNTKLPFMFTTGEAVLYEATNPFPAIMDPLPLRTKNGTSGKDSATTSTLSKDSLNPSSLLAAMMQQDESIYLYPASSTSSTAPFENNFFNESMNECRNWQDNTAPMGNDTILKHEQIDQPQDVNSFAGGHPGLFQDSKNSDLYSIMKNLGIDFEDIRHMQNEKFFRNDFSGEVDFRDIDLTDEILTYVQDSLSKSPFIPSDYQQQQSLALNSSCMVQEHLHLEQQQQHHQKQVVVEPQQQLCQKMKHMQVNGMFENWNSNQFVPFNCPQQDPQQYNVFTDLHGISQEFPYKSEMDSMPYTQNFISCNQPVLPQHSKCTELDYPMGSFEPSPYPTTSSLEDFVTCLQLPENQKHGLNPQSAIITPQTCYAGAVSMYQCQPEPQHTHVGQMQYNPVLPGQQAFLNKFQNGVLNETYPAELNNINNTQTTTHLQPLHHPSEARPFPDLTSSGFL
SMILES,outcome [1],outcome [2],outcome [3],outcome [4],outcome [5],AC50 [6],outcome [7],outcome [8],outcome [9],outcome [6],outcome [10],AC50 [7],AC50 [3],AC50 [8],AC50 [2],AC50 [4],AC50 [10]
CC(C)COC(=O)C=Cc1ccccc1,inactive,inactive,inactive,inactive,inactive,139 µM (active),inactive,inactive,inactive,,,,,,,,
O=C1OC(=O)c2cc(Oc3ccc4c(c3)C(=O)OC4=O)ccc21,inactive,inactive,inactive,inactive,,,inactive,inactive,inactive,inactive,inactive,,,,,,
CC(=O)Oc1ccc(C(C)=O)cc1,inactive,inactive,inactive,inactive,,,inactive,inactive,inactive,inactive,inactive,,,,,,
CC(=O)[C@@]1(O)CC[C@H]2[C@@H]3C[C@H](C)C4=CC(=O)C=C[C@]4(C)[C@@]3(F)[C@@H](O)C[C@@]21C,inactive,inactive,inactive,inactive,inactive,,inactive,inactive,inactive,inactive,,,,,,,
O=C(OCC1CCC2OC2C1)C1CCC2OC2C1 (centres undefined),inactive,inactive,inactive,inactive,inactive,,inactive,inactive,inactive,inactive,,,,,,,
Cc1ccc([N+](=O)[O-])cc1S(=O)(=O)O,inactive,inactive,inactive,inactive,,,,inactive,inactive,inactive,inactive,163 µM (active),,,,,
CCOC(=O)[C@H](C)O,inactive,inactive,inactive,inactive,,,inactive,inactive,,inactive,inactive,,,,,,
c1ccc(CCCc2ccncc2)cc1,inactive,inactive,,inactive,,37.7 µM (active),,,inactive,,inactive,100 µM (active),43.2 µM (active),93.3 µM (active),,,
CCC(C)C=O (centres undefined),inactive,inactive,inactive,inactive,,,inactive,inactive,inactive,inactive,inactive,,,,,,
CC(=O)OCC(C)OC(C)=O (centres undefined),inactive,inactive,inactive,inactive,,,inactive,inactive,inactive,inactive,inactive,,,,,,
CC(C)(C)C(=O)C=Cc1ccc(Cl)cc1,inactive,,inactive,,inactive,26 µM (active),,,inactive,,,169 µM (active),,12.3 µM (active),26.5 µM (active),17.2 µM (active),
NC(=O)NNC(N)=O,inactive,inactive,inactive,inactive,inactive,,inactive,inactive,inactive,inactive,,,,,,,
CC1(C)O[C@@H]2C[C@H]3[C@@H]4C[C@H](F)C5=CC(=O)C=C[C@]5(C)[C@@]4(F)[C@@H](O)C[C@]3(C)[C@]2(C(=O)CO)O1,inactive,inactive,inactive,inactive,,,inactive,inactive,inactive,inactive,inactive,,,,,,
CCOc1nc(F)cc2nc(S(=O)(=O)Nc3c(Cl)cccc3C(=O)OC)nn12,inactive,inactive,inactive,inactive,inactive,,inactive,inactive,inactive,inactive,,,,,,,
Cc1cc(C)c(C)c(O)c1,inactive,inactive,inactive,inactive,inactive,,inactive,inactive,inactive,inactive,,,,,,,
CC1=NN(c2cc(S(=O)(=O)O)ccc2Cl)C(=O)C1N=Nc1ccccc1 (centres undefined),inactive,inactive,inactive,inactive,,,inactive,inactive,,inactive,inactive,,,,,,
O=CC1CC1,inactive,inactive,inactive,inactive,,,inactive,inactive,inactive,inactive,inactive,,,,,,
CCCCC/C=C\C/C=C\CCCCCCCC(=O)OC,inactive,inactive,inactive,inactive,,132 µM (active),inactive,,,,,,,126 µM (active),,,71.2 µM (active)
O=C(O)c1cc2ccccc2nc1C(=O)O,inactive,inactive,inactive,inactive,,,inactive,inactive,,inactive,inactive,,,,,,
OCCN(CCO)c1ccccc1,inactive,inactive,inactive,inactive,,,inactive,inactive,,inactive,inactive,,,,,,
CCCCCCCCC(=O)OCC,inactive,inactive,inactive,inactive,,,inactive,inactive,inactive,inactive,inactive,,,,,,
